From PubChem BioAssay AID1159580 (chemical genetic matrix, 2015)
The whole screen tested about 5,500 compounds, of which about 2,000 (36%) were called active. Inconclusive results (about 18%) are left out. Rule as the data show it: active = normalized growth mostly below about 0.91 (no sharp cut-off); inconclusive = no clear call, values can overlap the other calls; inactive = mostly above about 0.92. This is one part of the list.

Experiment: chemical genetic growth profiling, strain panel (AID 1159580);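 also: tested at 20 µM; growth read once vehicle control cultures reached saturation at 30 °C; 1 = growth at the plate median or of vehicle wells; lower values mean less growth of the strain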
Conditions: growth OD

Measured: normalized growth

CC(=O)OC(C)(C)[C@@H]1Cc2cc3ccc(=O)oc3cc2O1
inactive: S. cerevisiae deletion strains, locus YJR066W, strain TOR1, hits give low values 0.928 | S. cerevisiae deletion strains, locus YJR075W, strain HOC1, hits give low values 0.992 | S. cerevisiae deletion strains, locus YKL009W, strain mrt4, hits give low values 1.03 | S. cerevisiae deletion strains, locus YKL068W, hits give low values 1.01 | S. cerevisiae deletion strains, locus YKL085W, strain MDH1 (second series), hits give low values 0.998 | S. cerevisiae deletion strains, locus YKL085W, strain MDH1, hits give low values 0.998 | S. cerevisiae deletion strains, locus YKL160W, strain elf1, hits give low values 1.02 | S. cerevisiae deletion strains, locus YKL190W, strain CNB1, hits give low values 1.01 | S. cerevisiae deletion strains, locus YKR001C, strain vps1, hits give low values 1 | S. cerevisiae deletion strains, locus YKR026C, strain gcn3, hits give low values 0.957 | S. cerevisiae deletion strains, locus YKR091W, strain srl3, hits give low values 0.975 | S. cerevisiae deletion strains, locus YLL001W, strain dnm1, hits give low values 0.984 | S. cerevisiae deletion strains, locus YLL026W, hits give low values 0.97 | S. cerevisiae deletion strains, locus YLL041C, strain sdh2, hits give low values 0.984 | S. cerevisiae deletion strains, locus YLR027C, strain aat2, hits give low values 0.962 | S. cerevisiae deletion strains, locus YLR039C, strain RIC1, hits give low values 1.07 | S. cerevisiae deletion strains, locus YLR058C, strain SHM2, hits give low values 0.999 | S. cerevisiae deletion strains, locus YLR102C, strain apc9, hits give low values 1 | S. cerevisiae deletion strains, locus YLR113W, strain HOG1, hits give low values 1.04 | S. cerevisiae deletion strains, locus YLR221C, strain rsa3, hits give low values 1.01 | S. cerevisiae deletion strains, locus YLR258W, strain gsy2, hits give low values 0.951 | S. cerevisiae deletion strains, locus YLR262C, strain YPT6 (second series), hits give low values 1.01 | S. cerevisiae deletion strains, locus YLR262C, strain YPT6, hits give low values 1.07 | S. cerevisiae deletion strains, locus YLR268W, strain sec22, hits give low values 1.04 | S. cerevisiae deletion strains, locus YLR320W, strain mms22, hits give low values 0.956 | S. cerevisiae deletion strains, locus YLR330W, strain CHS5, hits give low values 1 | S. cerevisiae deletion strains, locus YLR342W, strain FKS1 (second series), hits give low values 0.994 | S. cerevisiae deletion strains, locus YLR342W, strain FKS1, hits give low values 0.969 | S. cerevisiae deletion strains, locus YLR357W, strain rsc2, hits give low values 0.971 | S. cerevisiae deletion strains, locus YLR370C, strain arc18, hits give low values 0.973 | S. cerevisiae deletion strains, locus YLR371W, strain rom2, hits give low values 1.03 | S. cerevisiae deletion strains, locus YLR384C, strain iki3, hits give low values 0.979 | S. cerevisiae deletion strains, locus YLR418C, strain cdc73, hits give low values 0.975 | S. cerevisiae deletion strains, locus YML016C, strain PPZ1, hits give low values 0.999 | S. cerevisiae deletion strains, locus YML032C, strain rad52, hits give low values 0.987 | S. cerevisiae deletion strains, locus YML120C, strain ndi1, hits give low values 0.99 | S. cerevisiae deletion strains, locus YML124C, strain tub3, hits give low values 0.994 | S. cerevisiae deletion strains, locus YMR058W, strain fet3, hits give low values 0.969 | S. cerevisiae deletion strains, locus YMR078C, strain ctf18, hits give low values 1.01 | S. cerevisiae deletion strains, locus YMR125W, strain sto1, hits give low values 0.941 | S. cerevisiae deletion strains, locus YMR129W, hits give low values 0.962 | S. cerevisiae deletion strains, locus YMR205C, strain PFK2, hits give low values 0.915 | S. cerevisiae deletion strains, locus YMR223W, strain ubp8, hits give low values 0.982 | S. cerevisiae deletion strains, locus YMR231W, strain pep5, hits give low values 0.968 | S. cerevisiae deletion strains, locus YMR263W, strain SAP30, hits give low values 0.997 | S. cerevisiae deletion strains, locus YMR307W, strain GAS1, hits give low values 1.03 | S. cerevisiae deletion strains, locus YNL067W, strain RPL9B, hits give low values 0.999 | S. cerevisiae deletion strains, locus YNL071W, strain lat1, hits give low values 0.985 | S. cerevisiae deletion strains, locus YNL183C, strain NPR1, hits give low values 0.983 | S. cerevisiae deletion strains, locus YNL209W, strain ssb2, hits give low values 0.975 | S. cerevisiae deletion strains, locus YNL233W, strain BNI4, hits give low values 0.988 | S. cerevisiae deletion strains, locus YNL248C, strain rpa49, hits give low values 1.02 | S. cerevisiae deletion strains, locus YNL250W, strain rad50, hits give low values 1.01 | S. cerevisiae deletion strains, locus YNL271C, strain bni1, hits give low values 1 | S. cerevisiae deletion strains, locus YNL298W, strain CLA4, hits give low values 1.01 | S. cerevisiae deletion strains, locus YNL307C, strain MCK1, hits give low values 1 | S. cerevisiae deletion strains, locus YNL322C, strain KRE1 (second series), hits give low values 0.951 | S. cerevisiae deletion strains, locus YNR049C, strain mso1, hits give low values 0.955 | S. cerevisiae deletion strains, locus YNR052C, strain pop2, hits give low values 1 | S. cerevisiae deletion strains, locus YOL012C, strain htz1 0.921 | S. cerevisiae deletion strains, locus YOL147C, strain pex11, hits give low values 0.997 | S. cerevisiae deletion strains, locus YOR001W, strain rrp6, hits give low values 1.01 | S. cerevisiae deletion strains, locus YOR061W, strain CKA2, hits give low values 1.01 | S. cerevisiae deletion strains, locus YOR069W, strain VPS5, hits give low values 1 | S. cerevisiae deletion strains, locus YOR070C, strain gyp1, hits give low values 0.995 | S. cerevisiae deletion strains, locus YOR080W, strain dia2, hits give low values 0.982 | S. cerevisiae deletion strains, locus YOR083W, strain WHI5, hits give low values 1.02 | S. cerevisiae deletion strains, locus YOR106W, strain vam3, hits give low values 1.02 | S. cerevisiae deletion strains, locus YOR136W, strain idh2, hits give low values 0.999 | S. cerevisiae deletion strains, locus YOR144C, strain elg1, hits give low values 1 | S. cerevisiae deletion strains, locus YOR184W, strain ser1, hits give low values 0.968 | S. cerevisiae deletion strains, locus YOR231W, strain MKK1, hits give low values 0.963 | S. cerevisiae deletion strains, locus YOR265W, strain rbl2, hits give low values 0.976 | S. cerevisiae deletion strains, locus YOR270C, strain vph1, hits give low values 0.935 | S. cerevisiae deletion strains, locus YOR290C, strain snf2, hits give low values 0.916 | S. cerevisiae deletion strains, locus YOR316C, strain cot1, hits give low values 0.995 | S. cerevisiae deletion strains, locus YPL051W, strain arl3, hits give low values 1 | S. cerevisiae deletion strains, locus YPL078C, strain atp4, hits give low values 0.993 | S. cerevisiae deletion strains, locus YPL106C, strain sse1, hits give low values 0.946 | S. cerevisiae deletion strains, locus YPL240C, strain hsp82, hits give low values 0.995 | S. cerevisiae deletion strains, locus YPL241C, strain CIN2, hits give low values 0.996 | S. cerevisiae deletion strains, locus YPL256C, strain CLN2, hits give low values 0.962 | S. cerevisiae deletion strains, locus YPR119W, strain clb2, hits give low values 1.02 | S. cerevisiae deletion strains, locus YPR141C, strain kar3, hits give low values 1 | S. cerevisiae deletion strains, locus YPR163C, strain tif3, hits give low values 1 | S. cerevisiae deletion strains, locus YPR167C, strain met16, hits give low values 1 | S. cerevisiae deletion strains, strain wtn01, hits give low values 1.01 | S. cerevisiae strains, strain wild type, hits give low values 1
